Experimental data from PubChem BioAssay AID1259341 (Broad Institute, 2017).
Values without a mark were called inactive.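 The calls were made as follows: active = activity change under -35% in any replicate well, with more than 20 beads read in that well; inactive = the rest.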

Biological target: Caspase recruitment domain-containing protein 9 (Homo sapiens) + E3 ubiquitin-protein ligase TRIM62 (Homo sapiens) (UniProt Q9H257+Q9BVG3)
Test: CARD9/TRIM62 protein interaction inhibitors – cell lysate, HEK293FT lysates, Luminex bead ELISA, primary screen (AID 1259341);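 also: PE anti-Flag signal of Flag-CARD9 captured by myc-TRIM62 beads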
Conditions: PE fluorescence, active compounds read low, concentration not given here

Chain of Caspase recruitment domain-containing protein 9 (Homo sapiens) + E3 ubiquitin-protein ligase TRIM62 (Homo sapiens) (Q9BVG3 whole entry, looked up, the tested form may be a part): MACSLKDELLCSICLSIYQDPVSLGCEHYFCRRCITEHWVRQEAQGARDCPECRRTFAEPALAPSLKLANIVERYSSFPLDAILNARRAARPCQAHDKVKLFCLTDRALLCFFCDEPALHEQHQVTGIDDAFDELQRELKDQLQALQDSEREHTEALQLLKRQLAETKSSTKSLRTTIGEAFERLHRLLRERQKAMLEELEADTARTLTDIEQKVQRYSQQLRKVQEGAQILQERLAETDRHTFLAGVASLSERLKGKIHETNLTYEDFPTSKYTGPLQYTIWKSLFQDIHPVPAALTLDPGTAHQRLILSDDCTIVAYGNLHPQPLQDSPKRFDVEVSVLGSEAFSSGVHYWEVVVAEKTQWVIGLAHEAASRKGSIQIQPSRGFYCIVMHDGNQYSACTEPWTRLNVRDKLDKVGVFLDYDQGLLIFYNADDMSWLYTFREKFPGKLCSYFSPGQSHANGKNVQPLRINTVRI
Chain of Caspase recruitment domain-containing protein 9 (Homo sapiens) + E3 ubiquitin-protein ligase TRIM62 (Homo sapiens) (Q9H257 whole entry, looked up, the tested form may be a part): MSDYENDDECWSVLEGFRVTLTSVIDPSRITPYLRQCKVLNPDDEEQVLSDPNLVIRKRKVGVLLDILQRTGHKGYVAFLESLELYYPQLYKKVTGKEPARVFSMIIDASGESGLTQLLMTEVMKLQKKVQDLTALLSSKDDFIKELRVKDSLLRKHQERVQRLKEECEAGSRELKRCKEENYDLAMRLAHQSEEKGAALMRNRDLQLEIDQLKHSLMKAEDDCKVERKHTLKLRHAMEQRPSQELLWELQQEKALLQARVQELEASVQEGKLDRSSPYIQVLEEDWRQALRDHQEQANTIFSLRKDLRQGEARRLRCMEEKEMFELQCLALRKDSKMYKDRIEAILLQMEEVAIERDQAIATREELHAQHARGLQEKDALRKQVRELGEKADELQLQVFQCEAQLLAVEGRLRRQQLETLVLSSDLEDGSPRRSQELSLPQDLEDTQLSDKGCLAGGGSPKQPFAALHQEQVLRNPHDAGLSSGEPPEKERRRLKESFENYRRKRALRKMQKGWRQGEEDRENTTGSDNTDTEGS

**Q.** How did the activity change, negative = inhibition turn out when `O=C(NCc1cccnc1)c1ccccc1-c1nc(-c2ccccc2)no1` was run?
**A.** -1.01%

**Q.** For `C[C@H](CO)N1C[C@H](C)[C@@H](CN(C)CC2CCCCC2)OCCCC[C@H](C)Oc2ccc(NS(C)(=O)=O)cc2C1=O`, which activity change, negative = inhibition is on record?
**A.** -25.8%

**Q.** How did the activity change, negative = inhibition turn out when `C[C@H](CO)N1C[C@H](C)[C@@H](CN(C)CC2CCCCC2)OCCCC[C@H](C)Oc2ccc(NS(=O)(=O)c3ccccc3)cc2C1=O` was run?
**A.** 7.12%

**Q.** `O=C(CC1Nc2ccccc2OC1=O)Nc1ccc(Cl)cc1` (stereo not given) was tested. Which activity change, negative = inhibition did it give?
**A.** 13.8%

**Q.** Which activity change, negative = inhibition does the source give for `CCNc1ncc(C(=O)NCCc2nc3c(s2)CCCC3)cn1` here?
**A.** -3.32%

**Q.** Which activity change, negative = inhibition does the source give for `COc1c(C(=O)O)csc1Br` here?
**A.** -20.4%

**Q.** For `O=C(CCCN1C(=O)NC2(CCCC2)C1=O)Nc1ccc(F)cc1`, which activity change, negative = inhibition is on record?
**A.** 23.8%

**Q.** Which activity change, negative = inhibition does the source give for `CCN(CCNC(=O)C1CCN(S(=O)(=O)c2c(C)noc2C)CC1)c1ccccc1` here?
**A.** -0.84%

**Q.** `COc1ccc(NC(=O)CN(C)C(=O)c2cc(-c3ccco3)nc3ccccc23)cc1` was tested. Which activity change, negative = inhibition did it give?
**A.** -8.21%

**Q.** Which activity change, negative = inhibition does the source give for `O=[N+]([O-])c1ccc2cc[nH]c2c1` here?
**A.** 7.88%

**Q.** For `O=[N+]([O-])c1c(NCCCO)cc(SCc2ccco2)c2nonc12`, which activity change, negative = inhibition is on record?
**A.** 15.3%

**Q.** `O=C(Cn1cncc1-c1ccc([N+](=O)[O-])cc1)Nc1ccccc1F` was tested. Which activity change, negative = inhibition did it give?
**A.** 4.4%

**Q.** With `CCc1ccc(Nc2nc(C(=O)NCc3ccc(N(C)C)cc3)nc3ccccc23)cc1` as the compound, how does the activity change, negative = inhibition read?
**A.** -21%

**Q.** `O=S(=O)(c1ccc2nc(-c3ccco3)c(-c3ccco3)nc2c1)N1CCOCC1` was tested. Which activity change, negative = inhibition did it give?
**A.** -5.03%

**Q.** For `O=C1C=C(c2ccccc2)Nc2ccccc2N1`, which activity change, negative = inhibition is on record?
**A.** 2.64%
